BAZ2B inh: inhibitors of human BAZ2B bromodomain | AlphaScreen BAZ2B-H3K14Ac peptide displacement | 360,000 compounds, 4.4% hits | Potency, µM (doses to about 114 µM), for inactives: at the top dose activity change, negative = inhibition, actives largely listed as inhibitors; note: % is set by controls: 0 for no effect and ±100 for the full control effect; nearly all actives have a fitted effect of over 60% in size
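Inhibition is scored as reduced AlphaScreen emission. The BAZ2B/b-H3(5-23)K14Ac complex (50 nM each) in PBS pH 7.4, 0.01% Tween-20 meets compound (up to 110 uM) for 30 min at RT before bead addition.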
ALOX12 inh: blocks human arachidonate 12S-lipoxygenase; Potency, µM (titrated, usually from 108 µM), inactives show at the top dose activity change, negative = inhibition, most hits filed as inhibitors; P18054; AID 1671190; purified 12hLO, xylenol orange hydroperoxide absorbance; 580,000 compounds, 1.1% hits; note: % is set by controls: 0 for no effect and ±100 for the full control effect
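Purified human 12hLO at 150 nM in 25 mM Hepes, 0.01% Triton X-100, pH 7.0, preincubated 15 min at room temperature with compound. Reaction started with 40 uM arachidonic acid, 30 min at room temperature. Hydroperoxide measured by Fe-xylenol orange, 573/405 nm absorbance ratio.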
G9a block: G9a (human) methyltransferase inhibition | 350,000 compounds, 8.8% hits | Q96KQ7 | Potency, µM (series often up to 102 µM), for inactives: at the top dose activity, negative = inhibition, actives largely listed as inhibitors | G9a H3K9 monomethylation, AlphaScreen, 2 h; note: % is set by controls: 0 for no effect and ±100 for the full control effect; nearly all actives have a fitted effect of over 75% in size
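Signal arises when biotinylated H3K9 peptide, once monomethylated, bridges streptavidin donor and antibody-captured acceptor beads. Enzyme at 20 nM was preincubated 15 min with test compounds; peptide 500 nM and SAM 20 uM then reacted for 2 h.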
HP1b binding inh: inhibitors of HP1-beta chromodomain binding to methylated histone tails | 390,000 compounds, 0.56% hits | P83916 | Potency, µM (titrated, usually from 114 µM), for the others: top-dose activity change, negative = inhibition, actives largely listed as inhibitors | AlphaScreen HP1-beta / biotin-H3K9me3 peptide binding; note: nearly all actives have a fitted effect of over 70% in size
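HP1-beta protein (50 nM final) preincubated 30 min at room temperature with biotinylated H3(1-18)K9me3 peptide (50 nM) in PBS pH 7.4, 0.01% Tween-20, then compound added for 30 min. AlphaScreen streptavidin donor/nickel chelate acceptor beads (10 ug/mL final), 30 min dark, luminescence read.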
PLK1 PBD block: blocks phosphopeptide binding to human PLK1 polo-box domain; Plk1 PBD binding of FITC phosphopeptide, fluorescence polarization; Potency, µM, for inactives: max response, negative = inhibition, actives largely listed as inhibitors; 360,000 compounds, 2.8% hits; note: series mostly up to about 57 µM; % is set by controls: 0 for no effect and ±100 for the full control effect; nearly all actives have a fitted effect of over 65% in size
Target sequence (P53350 whole entry, looked up, the tested form may be a part): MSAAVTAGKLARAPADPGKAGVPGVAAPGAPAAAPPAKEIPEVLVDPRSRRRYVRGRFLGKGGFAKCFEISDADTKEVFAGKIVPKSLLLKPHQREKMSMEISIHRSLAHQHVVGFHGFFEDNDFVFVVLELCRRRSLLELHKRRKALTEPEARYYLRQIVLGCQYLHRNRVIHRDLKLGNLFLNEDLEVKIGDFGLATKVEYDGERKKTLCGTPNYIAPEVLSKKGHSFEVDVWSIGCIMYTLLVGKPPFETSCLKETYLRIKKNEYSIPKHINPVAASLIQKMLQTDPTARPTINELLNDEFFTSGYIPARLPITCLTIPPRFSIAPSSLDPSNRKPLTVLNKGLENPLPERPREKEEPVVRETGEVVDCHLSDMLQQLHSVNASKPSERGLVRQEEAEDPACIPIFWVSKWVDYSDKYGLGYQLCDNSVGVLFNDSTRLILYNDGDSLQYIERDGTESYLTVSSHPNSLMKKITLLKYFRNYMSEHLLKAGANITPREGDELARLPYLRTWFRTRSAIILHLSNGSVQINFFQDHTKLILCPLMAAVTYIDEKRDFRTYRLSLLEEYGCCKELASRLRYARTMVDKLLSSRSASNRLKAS
JMJD2A Tudor: inhibitors of human JMJD2A Tudor domain | O75164 | AlphaScreen JMJD2A-Tudor / H3K4me3 peptide binding | Potency, µM (top dose mostly 114 µM), inactives show at the top dose activity change, negative = inhibition, hits mostly inhibitors | 390,000 compounds, 4.4% hits | AID 504339; note: % is set by controls: 0 for no effect and ±100 for the full control effect; nearly all actives have a fitted effect of over 50% in size
Numbers without * were called inactive; ? = inconclusive; . = no result given; ! = not confirmed by another sample; [ ] = dose if it differs, or a comment. Only some compounds are listed: those with a hit (about 9% of all), similar ones and a draw of the others. Calls come from the whole dose curve; as a rule, active = well fitted curve in the direction sought with a large enough effect; inconclusive = small, poorly fitted or top-dose-only effect, or another doubt; inactive = no such curve, though single readings can be large; an effect the other way counts as inactive or inconclusive. Potency is the fitted concentration of half-maximal effect.

SMILES	BAZ2B inh	ALOX12 inh	G9a block	HP1b binding inh	PLK1 PBD block	JMJD2A Tudor
CC(=O)c1ccc(-c2ccc(C(=O)N3CCN(c4ccc(F)cc4)CC3)o2)cc1	.	-3%	32µM*	0%	7%	?
NC(Cc1c[nH]c2ccccc12)C(=O)NCc1ccccc1 (stereo not given)	20%	15%	.	27%	2%	-24%
COc1ccc(OCC(=O)N2CCN(C(=O)c3ccccc3)CC2)cc1	14%	13%	14%[12.7 µM]	18%	0%	-29%
Cc1cc(C)c[n+](-c2[nH]c(=O)sc2/C=N/NC([S-])=Nc2ccccc2)c1	?	-24%	35µM*	?	?	?
CCOC(=O)N1CCN(C(=O)COC(=O)c2ccccc2NCCO)CC1	36%	-19%	50µM*	7%	-4%	3%
Cc1nnc(SCC(=O)Nc2ccc(Br)cn2)[nH]c1=O	5%	-9%	50µM*	56%	-29%	-19%
CCCCCCCCCCCCCCCCCCc1ccc(C(=O)/C=C/C(=O)O)cc1	.	-11%	4%[59 µM]	.	.	.
CCC(COC)NC(=O)CCc1nnc(Cc2c[nH]c3ccccc23)o1 (stereo not given)	-4%	1%	?	42%	4%	5%
Cc1cc(C)c(S(=O)(=O)c2ccccc2)c(OC(=O)c2ccc(Cl)cc2Cl)n1	56µM*	.	19%	103%	-20%	-22%
CC(C)NS(=O)(=O)c1cc(C(=O)O)ccc1Cl	-2%	-23%	-7%	27%	-8%	?
CCOc1ccccc1NC(=O)COC(=O)CNS(=O)(=O)c1ccc(C)cc1	13%	0%	14%[59 µM]	-4%	-9%	-8%
COC(=O)c1cccc(Cn2c(Cl)c(/C=N/NC(=O)c3ccco3)sc2=O)c1	56µM*	-1%	50µM*	37%	-28%	-18%
CO/N=C(\C(=O)N[C@@H]1C(=O)N2C(C(=O)O)=C(CSc3nc(=O)c(O)nn3C)CSC12)c1csc(N)n1 (stereo not given in full)	.	.	28µM*!	.	.	.
CC1CCN(S(=O)(=O)c2ccc(C(=O)Nc3sc4c(c3C(N)=O)CC(C)(C)NC4(C)C)cc2)CC1	5%	?	-20%[59 µM]	26%	.	?
CCOc1ccccc1Nc1nnc(SCC(=O)NC(Cc2c[nH]c3ccccc23)C(=O)O)s1 (stereo not given)	-31%	-19%	40µM*	-9%	-13%	-29%
CCN1CCN(c2c(C(=O)c3ccc(OC)cc3)cnc3ccccc23)CC1	-10%	-48%	50µM*	61%	3%	-11%
COc1cc(-c2nn3c(COc4ccccc4)nnc3s2)cc(OC)c1OC	-2%	-6%	5µM*	?	27µM*	-20%
CCN(CC)S(=O)(=O)c1cc(F)ccc1OC	4%	-20%	23%[59 µM]	42%	0%	7%
CCN(CC)C(=O)Cn1cc(SCC(=O)Nc2ccccc2C)c2ccccc21	-10%	-16%	-15%[59 µM]	56%	.	-11%
COc1ccc(C)cc1NC1(c2ccccc2)C(=O)c2ccccc2C1=O	?	6%	13µM*	?	.	28µM*
CCOc1c(C)cnc2c1c(=O)n(Cc1ccccc1F)c(=O)n2C	-1%	-7%	28%	55%	-8%	20%
COc1ccc(CCNC(=O)CN2C(=O)NC(CCSC)C2=O)cc1 (stereo not given)	-11%	38%	2%	35%	1%	-5%
C/C=C/c1ccc(OCC(O)CN(C)Cc2ccc(SC)cc2)c(OC)c1 (stereo not given)	50µM*	?	71µM*	?	-7%	4µM*
O=C(CSc1nnnn1-c1ccccc1)N1CCNC1=O	1%	-16%	8%	42%	-19%	-4%
Cc1cc(C(=O)OCC(=O)c2ccccc2)c2ccccc2n1	8%	9%	20%	15%	-1%	-1%

Screens (PubChem)
